The campaign covered roughly 5,500 compounds. About 2,000 (36%) were called active. Another 18% or so got no clear call; they are omitted. No stated cut-off is given here; in the data, active means normalized growth mostly below about 0.91 (no sharp cut-off); inconclusive means no clear call, values can overlap the other calls; inactive means mostly above about 0.92. Some of the results follow.
Experiment: chemical genetic growth profiling, strain panel (AID 1159580);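 further: tested at 20 µM; growth read once vehicle control cultures reached saturation at 30 °C; 1 = growth at the plate median or of vehicle wells; lower values mean less growth of the strain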
Conditions: growth OD

Measured: normalized growth

CCCCC[C@H](CC(=O)NO)C(=O)N[C@H](C(=O)N1CCC[C@H]1CO)C(C)C
inactive: S. cerevisiae deletion strains, locus YJR043C, strain POL32, active compounds read low 0.978 | S. cerevisiae deletion strains, locus YJR066W, strain TOR1, active compounds read low 0.934 | S. cerevisiae deletion strains, locus YJR075W, strain HOC1, active compounds read low 1.04 | S. cerevisiae deletion strains, locus YKL009W, strain mrt4, active compounds read low 1.03 | S. cerevisiae deletion strains, locus YKL068W, active compounds read low 1.01 | S. cerevisiae deletion strains, locus YKL085W, strain MDH1 (second series), active compounds read low 1.02 | S. cerevisiae deletion strains, locus YKL085W, strain MDH1, active compounds read low 1.02 | S. cerevisiae deletion strains, locus YKL160W, strain elf1, active compounds read low 1.01 | S. cerevisiae deletion strains, locus YKL190W, strain CNB1, active compounds read low 1.01 | S. cerevisiae deletion strains, locus YKR001C, strain vps1, active compounds read low 1.02 | S. cerevisiae deletion strains, locus YKR026C, strain gcn3, active compounds read low 1.01 | S. cerevisiae deletion strains, locus YKR091W, strain srl3, active compounds read low 1.02 | S. cerevisiae deletion strains, locus YLL001W, strain dnm1, active compounds read low 1.01 | S. cerevisiae deletion strains, locus YLL026W, active compounds read low 1.02 | S. cerevisiae deletion strains, locus YLL041C, strain sdh2, active compounds read low 1.01 | S. cerevisiae deletion strains, locus YLR027C, strain aat2, active compounds read low 1.01 | S. cerevisiae deletion strains, locus YLR039C, strain RIC1, active compounds read low 0.947 | S. cerevisiae deletion strains, locus YLR058C, strain SHM2, active compounds read low 1.01 | S. cerevisiae deletion strains, locus YLR102C, strain apc9, active compounds read low 1.02 | S. cerevisiae deletion strains, locus YLR113W, strain HOG1, active compounds read low 0.972 | S. cerevisiae deletion strains, locus YLR221C, strain rsa3, active compounds read low 1.01 | S. cerevisiae deletion strains, locus YLR258W, strain gsy2, active compounds read low 1.02 | S. cerevisiae deletion strains, locus YLR262C, strain YPT6 (second series), active compounds read low 1.02 | S. cerevisiae deletion strains, locus YLR262C, strain YPT6, active compounds read low 0.938 | S. cerevisiae deletion strains, locus YLR268W, strain sec22, active compounds read low 1.03 | S. cerevisiae deletion strains, locus YLR320W, strain mms22, active compounds read low 1.04 | S. cerevisiae deletion strains, locus YLR330W, strain CHS5, active compounds read low 1.02 | S. cerevisiae deletion strains, locus YLR342W, strain FKS1 (second series), active compounds read low 0.961 | S. cerevisiae deletion strains, locus YLR342W, strain FKS1, active compounds read low 1.02 | S. cerevisiae deletion strains, locus YLR357W, strain rsc2, active compounds read low 1.05 | S. cerevisiae deletion strains, locus YLR370C, strain arc18, active compounds read low 1.01 | S. cerevisiae deletion strains, locus YLR371W, strain rom2, active compounds read low 1.04 | S. cerevisiae deletion strains, locus YLR384C, strain iki3, active compounds read low 1.02 | S. cerevisiae deletion strains, locus YLR418C, strain cdc73, active compounds read low 1.02 | S. cerevisiae deletion strains, locus YML016C, strain PPZ1, active compounds read low 1.02 | S. cerevisiae deletion strains, locus YML032C, strain rad52, active compounds read low 1.01 | S. cerevisiae deletion strains, locus YML120C, strain ndi1, active compounds read low 1.02 | S. cerevisiae deletion strains, locus YML124C, strain tub3, active compounds read low 1 | S. cerevisiae deletion strains, locus YMR058W, strain fet3, active compounds read low 1.01 | S. cerevisiae deletion strains, locus YMR078C, strain ctf18, active compounds read low 1.02 | S. cerevisiae deletion strains, locus YMR125W, strain sto1, active compounds read low 1.03 | S. cerevisiae deletion strains, locus YMR129W, active compounds read low 1.01 | S. cerevisiae deletion strains, locus YMR205C, strain PFK2, active compounds read low 1.04 | S. cerevisiae deletion strains, locus YMR223W, strain ubp8, active compounds read low 1.02 | S. cerevisiae deletion strains, locus YMR231W, strain pep5, active compounds read low 1.01 | S. cerevisiae deletion strains, locus YMR263W, strain SAP30, active compounds read low 1.03 | S. cerevisiae deletion strains, locus YMR307W, strain GAS1, active compounds read low 1.03 | S. cerevisiae deletion strains, locus YNL067W, strain RPL9B, active compounds read low 1.04 | S. cerevisiae deletion strains, locus YNL071W, strain lat1, active compounds read low 1 | S. cerevisiae deletion strains, locus YNL153C, strain GIM3, active compounds read low 1.04 | S. cerevisiae deletion strains, locus YNL183C, strain NPR1, active compounds read low 0.942 | S. cerevisiae deletion strains, locus YNL209W, strain ssb2, active compounds read low 1.01 | S. cerevisiae deletion strains, locus YNL233W, strain BNI4, active compounds read low 1.03 | S. cerevisiae deletion strains, locus YNL248C, strain rpa49, active compounds read low 1 | S. cerevisiae deletion strains, locus YNL250W, strain rad50, active compounds read low 1.02 | S. cerevisiae deletion strains, locus YNL271C, strain bni1, active compounds read low 1.02 | S. cerevisiae deletion strains, locus YNL298W, strain CLA4, active compounds read low 1.01 | S. cerevisiae deletion strains, locus YNL307C, strain MCK1, active compounds read low 1.02 | S. cerevisiae deletion strains, locus YNL322C, strain KRE1 (second series), active compounds read low 1.03 | S. cerevisiae deletion strains, locus YNR049C, strain mso1, active compounds read low 1.02 | S. cerevisiae deletion strains, locus YNR052C, strain pop2, active compounds read low 1.02 | S. cerevisiae deletion strains, locus YOL012C, strain htz1 1.13 | S. cerevisiae deletion strains, locus YOL147C, strain pex11, active compounds read low 1.02 | S. cerevisiae deletion strains, locus YOR001W, strain rrp6, active compounds read low 1 | S. cerevisiae deletion strains, locus YOR061W, strain CKA2, active compounds read low 1 | S. cerevisiae deletion strains, locus YOR069W, strain VPS5, active compounds read low 1.01 | S. cerevisiae deletion strains, locus YOR070C, strain gyp1, active compounds read low 1 | S. cerevisiae deletion strains, locus YOR080W, strain dia2, active compounds read low 1.03 | S. cerevisiae deletion strains, locus YOR083W, strain WHI5, active compounds read low 1.02 | S. cerevisiae deletion strains, locus YOR106W, strain vam3, active compounds read low 1.01 | S. cerevisiae deletion strains, locus YOR136W, strain idh2, active compounds read low 1.03 | S. cerevisiae deletion strains, locus YOR144C, strain elg1, active compounds read low 1.02 | S. cerevisiae deletion strains, locus YOR184W, strain ser1, active compounds read low 1.01 | S. cerevisiae deletion strains, locus YOR231W, strain MKK1, active compounds read low 0.989 | S. cerevisiae deletion strains, locus YOR265W, strain rbl2, active compounds read low 1.01 | S. cerevisiae deletion strains, locus YOR270C, strain vph1, active compounds read low 1.01 | S. cerevisiae deletion strains, locus YOR290C, strain snf2, active compounds read low 1.02 | S. cerevisiae deletion strains, locus YOR316C, strain cot1, active compounds read low 1.01 | S. cerevisiae deletion strains, locus YPL051W, strain arl3, active compounds read low 1.02 | S. cerevisiae deletion strains, locus YPL078C, strain atp4, active compounds read low 1.02 | S. cerevisiae deletion strains, locus YPL106C, strain sse1, active compounds read low 1.03 | S. cerevisiae deletion strains, locus YPL240C, strain hsp82, active compounds read low 1.01 | S. cerevisiae deletion strains, locus YPL256C, strain CLN2, active compounds read low 0.941 | S. cerevisiae deletion strains, locus YPR119W, strain clb2, active compounds read low 1.01 | S. cerevisiae deletion strains, locus YPR141C, strain kar3, active compounds read low 1.02 | S. cerevisiae deletion strains, locus YPR163C, strain tif3, active compounds read low 1.02 | S. cerevisiae deletion strains, locus YPR167C, strain met16, active compounds read low 1.03 | S. cerevisiae deletion strains, strain wtn01, active compounds read low 1.01 | S. cerevisiae strains, strain wild type, active compounds read low 1.01
